Measurements: PubChem BioAssay AID1159580 (chemical genetic matrix, 2015)
Where “and” joins values, the source holds several entries; their conditions need not be identical. Identical values can stand only once. In all, about 5,500 compounds went through this assay and about 2,000 (36%) were called active. Another 18% or so got no clear call; they are omitted. Rule as the data show it: active = normalized growth mostly below about 0.91 (no sharp cut-off); inconclusive = no clear call, values can overlap the other calls; inactive = mostly above about 0.92. The list shows a part of the results.

Test: chemical genetic growth profiling, strain panel (AID 1159580);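 also: tested at 20 µM; growth read once vehicle control cultures reached saturation at 30 °C; 1 = growth at the plate median or of vehicle wells; lower values mean less growth of the strain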
Details: S. cerevisiae deletion strains, growth OD

Measured: normalized growth

NNc1nncc2ccccc12
inactive: locus YAL013W, strain DEP1, active compounds read low 1.01 | locus YAL021C, strain ccr4, active compounds read low 0.991 | locus YAL026C, strain drs2, active compounds read low 0.973 | locus YAL030W, strain snc1, active compounds read low 1 | locus YAL040C, strain CLN3, active compounds read low 0.995 | locus YBL061C, strain skt5, active compounds read low 0.993 | locus YBR009C, strain hhf1, active compounds read low 0.983 | locus YBR021W, strain FUR4, active compounds read low 0.973 | locus YBR023C, strain chs3, active compounds read low 0.986 | locus YBR171W, strain sec66, active compounds read low 0.997 | locus YBR229C, strain ROT2, active compounds read low 1.01 | locus YBR231C, strain swc5, active compounds read low 0.981 | locus YBR279W, strain paf1, active compounds read low 0.996 | locus YCL011C, strain gbp2, active compounds read low 0.973 | locus YCL016C, strain dcc1, active compounds read low 0.969 | locus YCL029C, strain bik1, active compounds read low 1 | locus YCL061C, strain MRC1 (second series), active compounds read low 1 | locus YCL061C, strain MRC1, active compounds read low 0.988 | locus YCL069W, strain vba3, active compounds read low 1 | locus YCR088W, strain abp1, active compounds read low 0.999 | locus YDL005C, strain med2, active compounds read low 0.992 | locus YDL035C, strain GPR1, active compounds read low 1.02 | locus YDL040C, strain nat1, active compounds read low 1.01 | locus YDL074C, strain BRE1, active compounds read low 0.997 | locus YDL101C, strain DUN1, active compounds read low 1 | locus YDL134C, strain PPH21, active compounds read low 1.01 | locus YDL185W, strain tfp1, active compounds read low 0.999 | locus YDL192W, strain arf1, active compounds read low 0.999 | locus YDR001C, strain nth1, active compounds read low 0.997 | locus YDR069C, strain doa4, active compounds read low 1.02 | locus YDR101C, strain arx1, active compounds read low 1.01 | locus YDR137W, strain rgp1, active compounds read low 1.02 | locus YDR150W, strain NUM1, active compounds read low 1 | locus YDR159W, strain sac3, active compounds read low 1.03 | locus YDR162C, strain NBP2, active compounds read low 1.01 | locus YDR195W, strain ref2 1.06 | locus YDR297W, strain sur2, active compounds read low 1.02 | locus YDR318W, strain mcm21, active compounds read low 0.984 | locus YDR334W, strain swr1, active compounds read low 0.986 | locus YDR335W, strain msn5, active compounds read low 1.02 | locus YDR363W, strain ESC2, active compounds read low 0.997 | locus YDR388W, active compounds read low 0.993 | locus YDR392W, strain spt3, active compounds read low 0.878 | locus YDR502C, strain sam2, active compounds read low 0.986 | locus YEL003W, strain gim4, active compounds read low 0.989 | locus YEL037C, strain rad23, active compounds read low 1 | locus YEL061C, strain CIN8 (second series), active compounds read low 1 | locus YEL061C, strain CIN8, active compounds read low 1 | locus YER002W, strain NOP16, active compounds read low 0.995 | locus YER015W, strain faa2, active compounds read low 0.978 | locus YER016W, strain bim1, active compounds read low 1 | locus YER110C, active compounds read low 0.993 | locus YER111C, strain swi4, active compounds read low 0.986 | locus YER155C, strain BEM2 (second series), active compounds read low 0.947 | locus YER155C, strain BEM2, active compounds read low 1.02 | locus YER167W, strain BCK2, active compounds read low 1.01 | locus YFR010W, strain ubp6, active compounds read low 0.985 | locus YGL078C, strain dbp3, active compounds read low 0.999 | locus YGL086W, strain mad1, active compounds read low 0.996 | locus YGL167C, strain pmr1, active compounds read low 0.995 | locus YGL173C, strain kem1, active compounds read low 0.99 | locus YGL227W, strain vid30, active compounds read low 0.999 | locus YGL240W, strain doc1, active compounds read low 1 | locus YGL248W, strain PDE1, active compounds read low 0.99 | locus YGL253W, strain hxk2, active compounds read low 1.01 | locus YGR135W, strain pre9, active compounds read low 0.96 | locus YGR252W, strain gcn5, active compounds read low 0.941 | locus YHR013C, strain ard1, active compounds read low 0.986 | locus YHR027C, strain rpn1, active compounds read low 1 | locus YHR030C, strain SLT2, active compounds read low 1 and 1.02 | locus YHR079C, strain IRE1 (second series), active compounds read low 0.993 | locus YHR079C, strain IRE1, active compounds read low 1.01 | locus YHR094C, strain hxt1, active compounds read low 0.997 | locus YHR129C, strain ARP1, active compounds read low 0.997 | locus YHR142W, strain chs7, active compounds read low 0.997 | locus YHR200W, strain rpn10, active compounds read low 0.997 | locus YIL066C, strain RNR3, active compounds read low 1 | locus YIL073C, strain SPO22, active compounds read low 0.992 | locus YIL125W, strain kgd1, active compounds read low 1.01 | locus YIR030C, strain dcg1, active compounds read low 0.996 | locus YJL092W, strain hpr5, active compounds read low 0.988 | locus YJL095W, strain BCK1 (second series), active compounds read low 0.999 | locus YJL095W, strain BCK1, active compounds read low 0.971 and 0.995 | locus YJL115W, strain asf1, active compounds read low 0.996 | locus YJL129C, strain trk1, active compounds read low 0.994 | locus YJL134W, strain LCB3, active compounds read low 1 | locus YJL154C, strain vps35, active compounds read low 0.998 | locus YJL164C, strain tpk1, active compounds read low 0.993 | locus YJL166W, strain qcr8, active compounds read low 1 | locus YJL168C, strain set2, active compounds read low 0.989 | locus YJL187C, strain SWE1 (second series), active compounds read low 1 | locus YJL187C, strain SWE1, active compounds read low 1.01 | locus YJR043C, strain POL32, active compounds read low 1
